28 compounds from PubChem BioAssay (NCATS) can be followed below.

Inconclusive results are not listed. Active and inactive are the calls of the source. Calls come from the whole dose curve; as a rule, active = well fitted inhibition curve with a large enough effect; inconclusive = small, poorly fitted or top-dose-only effect; inactive = flat fitted curve, though single readings scatter. Non-standard residues stand in square brackets, D forms with d. Residues, ends and D or L forms follow the SMILES beside them. *: point of attachment. Sta = CC(C)C[C@H](N)[C@@H](O)CC(=O)O; Isovaleryl = CC(C)CC(=O)*
% is set by controls: 0 for no effect and ±100 for the full control effect; potency is the fitted concentration of half-maximal effect.

Tested on in the first assay: not listed separately
The experiment in a line: Drug repurposing screens with cells derived from glioblastoma tumor samples (AID 1345199). Note: nearly all actives have a fitted effect of over 40% in size. The following applies: GBM patient neurospheres viability, ATP luminescence, 48 h; at 46 µM (top of the series); tumour line A. Put shortly:
(§1)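 Primary testing used CD133+ neurospheres from four GBM patients, seven concentrations, 48 h exposure and ATP-based viability; confirmation added three slower-growing patient lines.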
For `CS(=O)(=O)OCCCCOS(C)(=O)=O`, the activity, negative = cell killing was -16.3% (inactive).

For `CC1(C)CCC(C)(C)c2cc(NC(=O)c3ccc(C(=O)O)cc3)ccc21`, the activity, negative = cell killing was -36.1% (inactive).

In the case of `CC(=O)Nc1ccc(O)cc1`, the activity, negative = cell killing is -25.4% (inactive).

Consider `Cc1ncc([N+](=O)[O-])n1CC(C)O` (stereo unspecified), for which the activity, negative = cell killing was -20.2% (inactive).

Still in this assay, the particulars now being: GBM patient neurospheres viability, ATP luminescence, 48 h; at 46.1 µM (top of the series); tumour line C.
As for `CS(=O)(=O)OCCCCOS(C)(=O)=O`, the activity, negative = cell killing is -0.778% (inactive).

Consider `c1ccc2[nH]c(-c3cscn3)nc2c1`, for which the activity, negative = cell killing was 7.08% (inactive).

For the compound `CN(C)C(=O)COC(=O)Cc1ccc(OC(=O)c2ccc(N=C(N)N)cc2)cc1`, the activity, negative = cell killing was -19.5% (inactive).

With `Cc1c(C(=O)NN2CCCCC2)nn(-c2ccc(Cl)cc2Cl)c1-c1ccc(Cl)cc1`, the activity, negative = cell killing was -11.3% (inactive).

`CCCc1cc(=O)[nH]c(=S)[nH]1`: the activity, negative = cell killing was -10.7% (inactive).

On to `N=C(N)c1ccc2cc(OC(=O)c3ccc(N=C(N)N)cc3)ccc2c1`, for which the activity, negative = cell killing is 10% (inactive).

On to `CC(=O)Nc1ccc(O)cc1`, for which the activity, negative = cell killing was -7.56% (inactive).

Take `COc1cc2nc(N3CCN(C(=O)C4CCCO4)CC3)nc(N)c2cc1OC` (stereo unspecified): the activity, negative = cell killing was -17.4% (inactive).

With `Cc1ncc([N+](=O)[O-])n1CC(C)O` (stereo unspecified), the activity, negative = cell killing was -8.86% (inactive).

The assay is the same for the next values; noted with them: GBM patient neurospheres viability, ATP luminescence, 48 h; tumour line A.
For `Cc1ccc(Nc2nccc(N(C)c3ccc4c(C)n(C)nc4c3)n2)cc1S(N)(=O)=O`, the Potency is 2510 nM (active).

Regarding `Cc1c(C(=O)NN2CCCCC2)nn(-c2ccc(Cl)cc2Cl)c1-c1ccc(Cl)cc1`, the Potency was 5010 nM (active).

As for `CC[C@]1(O)C[C@H]2CN(CCc3c([nH]c4ccccc34)[C@@](C(=O)OC)(c3cc4c(cc3OC)N(C=O)[C@H]3[C@@](O)(C(=O)OC)[C@H](OC(C)=O)[C@]5(CC)C=CCN6CC[C@]43[C@@H]65)C2)C1`, the Potency was 20 nM (active).

Turning to `Cc1c(OCC(F)(F)F)ccnc1CS(=O)c1nc2ccccc2[nH]1` (stereo unspecified), the Potency was 10000 nM (active).

In the next assay the test system is astro (control astrocytes). The description is as above. The following applies: viability, ATP luminescence, 48 h; series mostly up to 45.9 µM; activity, negative = cell killing: at the top concentration. Put shortly:
as §1
Take `CS(=O)(=O)OCCCCOS(C)(=O)=O`: the “activity, negative = cell killing” value was -11.5% (inactive).

Consider `CC(C)c1ccc2oc3nc(N)c(C(=O)O)cc3c(=O)c2c1`, for which the Potency was 1780 nM (active).

For the compound `CN(C)C(=O)COC(=O)Cc1ccc(OC(=O)c2ccc(N=C(N)N)cc2)cc1`, the “activity, negative = cell killing” value is -7.26% (inactive).

On to `Cc1cc2c(s1)Nc1ccccc1N=C2N1CCN(C)CC1`, for which the “activity, negative = cell killing” value was -23.6% (inactive).

In the case of `CC1=C(C)C(=O)C(C(CCCCCC(=O)O)c2ccccc2)=C(C)C1=O` (stereo unspecified), the “activity, negative = cell killing” value was -19.8% (inactive).

For the compound `CC(=O)NC[C@H]1CN(c2ccc(N3CCOCC3)c(F)c2)C(=O)O1`, the “activity, negative = cell killing” value is 2.61% (inactive).

Consider `NNc1nncc2ccccc12`, for which the “activity, negative = cell killing” value was -21.3% [at 21.2 µM] (inactive).

Regarding `CC(S)C(=O)NCC(=O)O` (stereo unspecified), the “activity, negative = cell killing” value is -14.3% (inactive).

Consider `Cc1c(C(=O)NN2CCCCC2)nn(-c2ccc(Cl)cc2Cl)c1-c1ccc(Cl)cc1`, for which the Potency is 35500 nM (active).

Consider `CCCc1cc(=O)[nH]c(=S)[nH]1`, for which the “activity, negative = cell killing” value was -18% (inactive).

Consider `COCCCOc1ccnc(CS(=O)c2nc3ccccc3[nH]2)c1C` (stereo unspecified), for which the Potency was 22400 nM (active).

Regarding `Cc1c(OCC(F)(F)F)ccnc1CS(=O)c1nc2ccccc2[nH]1` (stereo unspecified), the “activity, negative = cell killing” value was -8.87% (inactive).

With `CC(C)CC(=O)N[C@H](C(=O)N[C@H](C(=O)N[C@@H](CC(C)C)[C@@H](O)CC(=O)N[C@@H](C)C(=O)N[C@@H](CC(C)C)[C@@H](O)CC(=O)O)C(C)C)C(C)C` (Isovaleryl-VV[Sta]A[Sta]-OH), the “activity, negative = cell killing” value was -8.39% (inactive).

On to `N=C(N)c1ccc2cc(OC(=O)c3ccc(N=C(N)N)cc3)ccc2c1`, for which the “activity, negative = cell killing” value is -17.2% (inactive).

In the case of `CCOC(=O)c1c(C)n(C)c2ccc(O)cc12`, the “activity, negative = cell killing” value is -9.77% (inactive).

On to `O=C(O)c1cccc(-c2noc(-c3ccccc3F)n2)c1`, for which the Potency was 2510 nM (active).

Take `CCC1=C(C)CN(C(=O)NCCc2ccc(S(=O)(=O)NC(=O)NC3CCC(C)CC3)cc2)C1=O` (stereo unspecified): the “activity, negative = cell killing” value was -20.4% (inactive).

As for `CC(=O)Nc1ccc(O)cc1`, the “activity, negative = cell killing” value was -9% (inactive).

Take `O=C(NOCC1CC1)c1ccc(F)c(F)c1Nc1ccc(I)cc1Cl`: the Potency is 2510 nM (active).

On to `Cc1cc(=O)c2c(O)c3c(O)cc(=O)c4c3c3c(cc(O)c1c23)C(C)(C)C=4O`, for which the Potency was 2510 nM (active).

`COc1cc(C(C)=O)ccc1OCCCN1CCC(c2noc3cc(F)ccc23)CC1`: the “activity, negative = cell killing” value is -27.9% (inactive).

Turning to `COc1cc2nc(N3CCN(C(=O)C4CCCO4)CC3)nc(N)c2cc1OC` (stereo unspecified), the “activity, negative = cell killing” value was -16.7% (inactive).

Consider `Cc1ncc([N+](=O)[O-])n1CC(C)O` (stereo unspecified), for which the “activity, negative = cell killing” value is 2.02% (inactive).

Regarding `O=C(O)CCNC(=O)c1ccc(N=Nc2ccc(O)c(C(=O)O)c2)cc1`, the “activity, negative = cell killing” value was 4.57% (inactive).
